In the library only some 21% were active in any assay of this set; here they are far more common.
Cycloheximide cs = affects cycloheximide protein synthesis inhibition readout, counter-screen. cell reporter, cycloheximide protein synthesis inhibition counterscreen. max response, %. 300,000 compounds, 12% hits; in the data active = max response mostly above about 13%, no sharp cut-off; inactive = mostly below about 14%; note: read at 38.3 µM for the half of the compounds with a filed dose; 0% is about no effect
Pf growth 96h = P. falciparum growth inhibition at 96 hours; P. falciparum luciferase reporter growth, 96 h; Potency, µM (titrated, usually from 28.7 µM), inactives show at the top dose activity change, negative = inhibition, actives largely listed as inhibitors; 320,000 compounds, 6.9% hits; note: potency is the fitted concentration of half-maximal effect; % is set by controls: 0 for no effect and ±100 for the full control effect
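P. falciparum expressing integrated firefly luciferase grown in erythrocytes (2% hematocrit, 0.05% parasitemia final) with compounds for 96 hours at 37 C, 5% CO2. Growth inhibition read as loss of luminescence after adding luciferase detection reagent.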
Pf growth 48h = inhibits P. falciparum growth in the first generation, 48 h; P. falciparum luciferase growth in erythrocytes, 48 h; Potency, µM (doses to about 28.7 µM), for the others: at the highest dose activity change, negative = inhibition, hits mostly inhibitors; 310,000 compounds, 5.9% hits; AID 504832; note: potency is the fitted concentration of half-maximal effect; % is set by controls: 0 for no effect and ±100 for the full control effect
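Erythrocytes infected with P. falciparum carrying an integrated firefly luciferase reporter (2% hematocrit, 0.1% parasitemia final) were exposed to compounds in RPMI 1640 with 0.5% Albumax at 37 C, 5% CO2. Growth inhibition was scored as reduced luminescence.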
Shiga toxin inh = Shiga toxin inhibition; Vero cells, Shiga toxin protein synthesis inhibition reporter; inhibition, % at 38.7 µM; 290,000 compounds, 9.2% hits; AID 2315; in the data active = inhibition mostly above about 28%, no sharp cut-off; inactive = mostly below about 43%; note: 0% is about no effect
HCMV inh = blocks human cytomegalovirus replication. HFF cells, HCMV-luciferase reporter, 72 h; hits give low values. activity change, negative = inhibition, % at 57.5 µM. 410,000 compounds, 4.5% hits; in the data active = activity change below about -60%; inconclusive = no clear call, values can overlap the other calls; inactive = above about -39%; note: % is set by controls: 0 for no effect and ±100 for the full control effect
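Luciferase read-out from HCMV-luciferase-infected HFFs (MOI 1 PFU/cell) 72 h post infection at 37C; compounds added after 16 h cell attachment; activity normalized between buffer-only basal and Salinomycin (10uM) inhibitor controls.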
HCV inhibitor = inhibitors of hepatitis C virus infection; AID 651820; Potency, µM (series often up to 41.8 µM), for inactives: top-dose activity change, negative = inhibition, usual class: inhibitors; 340,000 compounds, 3.4% hits; Huh7.5.1 HCVcc-Cre infection, luciferase reporter, 44 h; note: potency is the fitted concentration of half-maximal effect; % is set by controls: 0 for no effect and ±100 for the full control effect
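Luciferase read-out (15 sec integration) after a 15 min room-temperature substrate step quantifies HCVcc-Cre infection. Cells, 1,000 per well, had compound added 4 h post-plating, then virus at ~0.5 moi, and were cultured 44 h.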
Active calls of the source: *; ? = inconclusive; nt = no result given; + = active, no number; ! = a repeat was not active. Unless noted, calls come from the whole dose curve; as a rule, active = well fitted inhibition curve with a large enough effect; inconclusive = small, poorly fitted or top-dose-only effect, or another doubt; inactive = no such curve, though single readings can be large or run the other way.

SMILES | Cycloheximide cs | Pf growth 96h | Pf growth 48h | Shiga toxin inh | HCMV inh | HCV inhibitor
O=c1oc2c(CN3CCOCC3)c(O)c(Cl)cc2c2c1CCC2 | 5.2 | 2.3% | 1.04µM* | 6.3 | -24.7 | nt
CCOC(=O)N1CCN(S(=O)(=O)c2cc(Br)cc3c2N(C(=O)CC)CC3)CC1 | -2.8 | nt | 10.8% | 5.1 | 81.4 | 0.0%
CC(Oc1ccccc1)c1ccnc2nc(N3CCOCC3)nn12 (stereo not given) | -2.0 | -13.1% | -11.4% | 10.8 | -6.0 | -3.9%
Cc1ccc(S(=O)(=O)N(CC(=O)Nc2ccc(Cl)c([N+](=O)[O-])c2)C2CCCCC2)cc1 | 6.1 | ? | ? | -3.8 | -76.7* | ?
Cc1cc(C)cc(NC(=S)NCc2ccc3c(c2)OCO3)c1 | nt | nt | nt | nt | -31.3 | -17.8%
COCCCn1c(-c2ccc(S(=O)(=O)N3CCOCC3)cc2)csc1=Nc1ccccc1 | 10.4 | ? | nt | -7.6 | -88.0*! | ?
CCc1cc2c(NCCC(=O)O)ncnc2s1 | -3.6 | 11.7µM* | 17.5% | -2.1 | -8.0 | 9.4%
COc1cc(OC)c(NC(=O)c2cc(C(C)=O)n3ccccc23)cc1Cl | nt | nt | nt | nt | 18.9 | nt
Cc1cccc(N2CCN(C(=O)c3sc4nc5n(c(=O)c4c3C)CCC5)CC2C)c1 (stereo not given) | nt | nt | nt | nt | -12.5 | nt
Cc1ccsc1/C=C1/SC(=O)N(CC(=O)N2CCOCC2)C1=O | 24.8* | 0.0% | 118.8% | 69.9 | 0.8 | 23.6%
Cc1ccc(C)c(S(=O)(=O)N2CCN(C(=O)c3ccccc3Cc3ccccc3)CC2)c1 | nt | ? | 11.7µM* | nt | -17.5 | ?
CCCS(=O)(=O)c1c(S(=O)(=O)CCC)c2cc(C(C)(C)C)ccn2c1C(=O)c1ccccc1 | nt | nt | nt | nt | -63.5* | nt
Cc1ccc(C(C)NC(=O)c2cc3cc(Br)ccc3oc2=N)cc1 (stereo not given) | -0.9 | -13.6% | ? | -24.3 | -36.8 | ?
Cc1csc(NC(=O)c2ccc(S(=O)(=O)N3CCN(C)CC3)cc2)n1 | 31.9* | ? | 22.2% | 58.1* | 26.4 | -6.0%
COc1ccc(-c2ccc(-c3nnn(CC(=O)N4CCOCC4)n3)cc2)cc1 | 23.0* | 28.2% | 110.0% | 28.3 | 31.9 | ?
CCN(CC(=O)NCc1cccs1)C(=O)c1ccc(S(=O)(=O)Nc2ccccc2F)cc1 | nt | 6.9% | -25.1% | nt | 3.1 | 6.3%
O=C(c1cccc(F)c1)N1CCc2ccccc2C1 | 40.1* | 43.6% | 14.5% | 55.5* | -33.0 | 5.1%
O=C(Nc1ccc(S(=O)(=O)NCC2CCCO2)cc1)c1ccc(Cl)cc1[N+](=O)[O-] (stereo not given) | -2.4 | 32.8% | ? | -3.5 | 1.5 | 25.1µM*
CCOC(=O)N1CCN(C(=O)c2ccc(N(C)S(=O)(=O)c3ccc(C)cc3)cc2)CC1 | -2.0 | 19.4% | ? | -6.5 | -19.2 | 14.1µM*
Cc1cc2nc(/C=C/c3cccnc3)[nH]c2cc1C | 30.9* | -1.2% | -80.8% | 39.8* | -92.2* | -7.2%
CCC(=O)N1CCCc2cc(S(=O)(=O)N3CCN(c4ccccc4F)CC3)ccc21 | 6.2 | -20.0% | nt | -1.1 | ? | 12.6µM*
COc1ccc(-n2sc3ccccc3c2=O)cc1 | nt | nt | nt | nt | -102.0* | nt
COc1ccc(C(=O)CSc2nc(C)cc(C)n2)cc1C | 6.2 | 5.5% | -7.0% | 11.6 | 28.9 | ?
CC(C)=CCC/C(C)=C/CNC(=O)C[C@H]1C[C@H](C(=O)N(C(C)C)C(C)C)[C@@]2(C)c3[nH]c4cc(CCC(=O)N(C)C)ccc4c3CCN2C1=O | nt | nt | nt | nt | -15.2 | 10µM*
O=C(CNc1ccc(Br)cc1)c1ccccc1 | 18.4* | 8.6% | ? | 20.6 | -36.2 | -12.2%
COc1ccc2oc(C(=O)OCC(=O)N(CCC#N)c3ccccc3)c(C)c2c1 | -3.0 | ? | ? | -27.6 | 3.9 | ?
CN(C)c1ccc(S(=O)(=O)N2CCCCC2)cc1NC(=O)CN1C(=O)NC2(CCCC2)C1=O | nt | ? | 13.1µM* | nt | 2.2 | -62.4%
Cc1cc(=O)c2cc(C(=O)Nc3ccc(C)c(C)c3)ccc2[nH]1 | nt | nt | nt | nt | -6.9 | nt

Screening results from PubChem.
